Holding throughout (format): functional
The target of assay [1] is Solute carrier family 2, facilitated glucose transporter member 1 (Homo sapiens) (UniProt P11166). The experiment in a line: ST_JUDE_LEISH: Cytotoxicity at 2uM final concentration against transgenic Leishmania Mexicana promastigotes LmGLUT1 that are glucose transport deficient and complemented with the human glucose transporter GLUT1. Activity is measured by DNA content using SYBR green in vitro.

In assay [2] the target is Hexose transporter 1 (Plasmodium falciparum) (UniProt O97467). Kind of assay: ST_JUDE_LEISH: Cytotoxicity at 2uM final concentration against transgenic Leishmania Mexicana promastigotes LmPfHT that are glucose transport deficient and complemented with the Plasmodium falciparum hexose transporter. Activity is measured by DNA content using SYBR green in vitro.
The target of assay [3] is Glucose transporter (Leishmania mexicana) (UniProt O61059). Kind of assay: ST_JUDE_LEISH: Cytotoxicity at 2uM final concentration against transgenic Leishmania Mexicana promastigotes LmGT2 that are glucose transport deficient and complemented with the L. Mexicana glucose transporter 2. Activity is measured by DNA content using SYBR green in vitro.

The structures appear in SMILES notation.

Solute carrier family 2, facilitated glucose transporter member 1 (Homo sapiens), sequence (P11166 whole entry): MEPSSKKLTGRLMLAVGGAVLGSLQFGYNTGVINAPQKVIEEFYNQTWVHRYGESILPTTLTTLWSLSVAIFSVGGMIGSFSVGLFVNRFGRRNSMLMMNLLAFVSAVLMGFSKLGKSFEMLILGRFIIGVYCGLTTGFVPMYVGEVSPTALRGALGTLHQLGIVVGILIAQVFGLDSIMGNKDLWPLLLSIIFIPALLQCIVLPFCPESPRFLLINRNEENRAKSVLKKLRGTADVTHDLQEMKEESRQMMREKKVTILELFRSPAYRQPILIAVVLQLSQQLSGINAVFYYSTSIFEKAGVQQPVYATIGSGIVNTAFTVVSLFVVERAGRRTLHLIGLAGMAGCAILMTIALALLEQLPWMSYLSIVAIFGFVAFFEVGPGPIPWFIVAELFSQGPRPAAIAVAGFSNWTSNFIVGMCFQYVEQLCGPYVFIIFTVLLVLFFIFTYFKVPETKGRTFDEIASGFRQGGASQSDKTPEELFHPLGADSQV

One may read the inhibition as the change of the read-out against control, counted positive when it falls. With `COc1cc(NCC(C)CNCc2cn(Cc3ccccc3)c3ccccc23)nc2ccccc12` (configuration not stated), the inhibition in assay [1] worked out at 3.78%; in assay [2], 6.19%; in assay [3], 6.44%.

With `c1ccc(-c2ccc3c(Nc4ccc5[nH]ncc5c4)ccnc3c2)nc1`, the inhibition was 4.92% in assay [1], 4.75% in assay [2] and 5.04% in assay [3].

Turning to `N#Cc1ccc2c(c1)CCN(CCC1CCC(NC(=O)/C=C/c3nc4ccccc4s3)CC1)CC2` (configuration not stated), the results for the inhibition in assay [1], in assay [2] and in assay [3] were 1.83%, 0.31% and -0.08%, respectively.

On to `CCNc1cc(C(=O)N[C@@H](Cc2ccoc2)[C@H](O)CNC(C)CCCC(C)C)cc(N2CCCCS2(=O)=O)c1` (some centres not stated), for which the inhibition in assay [1] worked out at 1.42%; in assay [2] it was 0.7%; in assay [3] it was 0.83%.

For the molecule `C[C@H](Cc1ccc(S(=O)(=O)c2ccc(C[C@@H](C)NC[C@H](O)c3cccc(Cl)c3)cc2)cc1)NC[C@H](O)c1cccc(Cl)c1`, the inhibition in assay [1] amounted to 2.7%; in assay [2], 4%; in assay [3] it was 2.18%.

On to `COc1cc2nc(-c3ccccc3)nc(N3CCN(C(=O)c4ccco4)CC3)c2cc1OC`, for which the inhibition stood at 13.7% in assay [1], 8.22% in assay [2] and 7.06% in assay [3].

In the case of `c1ccc2cc3c(NCCN4CCOCC4)ccnc3cc2c1`, the results for the inhibition in assay [1], in assay [2] and in assay [3] were 7.07%, 6.74% and 7.2%, respectively.

Take `O=C(NCc1ccccc1)c1nn(CCCN2CCC(N3CCCC3)CC2)cc1-c1ccc(Cl)c(Cl)c1`: the inhibition came to 4.94% in assay [1], 0.77% in assay [2] and 0.9% in assay [3].

Regarding `CCCN(CC1CC1)c1ncc(-c2ccccc2CNCc2ccccc2O)cn1`, the inhibition stood at 11.8% in assay [1], 8.72% in assay [2] and 4.56% in assay [3].

Consider `Cc1cccc2nc(-c3cccc(-c4cccc(CNCC5CCCO5)c4)c3)[nH]c12` (configuration not stated), for which the figures for the inhibition in assay [1], in assay [2] and in assay [3] were 1.16%, 0.17% and 1.17%, respectively.

As to `COc1ccc(NC(=O)[C@H](C)Nc2cc(C)nc(NCC3CCCCC3)n2)cc1`, the inhibition amounted to 5.31% in assay [1], 3.39% in assay [2] and 3% in assay [3].

Regarding `COc1cc(C(=O)N2CCOC(CCN3CCC(Cc4ccc(F)cc4)CC3)(c3ccc(Cl)c(Cl)c3)C2)cc(OC)c1OC` (configuration not stated), the values for the inhibition in assay [1], in assay [2] and in assay [3] were 5.79%, 7.29% and 2.49%, respectively.

As to `Oc1cc(NC[C@@H]2CCC[C@@H]2NCc2ccc(Cl)c(Cl)c2)nc2ccccc12`, the results for the inhibition in assay [1], in assay [2] and in assay [3] were 9.21%, 8.79% and 7.45%, respectively.

Consider `Cc1cnc(CN(Cc2ccc(-c3ccc(CNCCc4ccc(S(C)(=O)=O)cc4)cn3)cc2)C(=O)c2nn(-c3ccccc3)nc2C)cn1`, for which the inhibition in assay [1] was 5.03%; in assay [2] it was 3.95%; in assay [3], 4.81%.

On to `COc1cccc(CNC(=O)c2ccnc(-c3ccc(CNCCOc4ccccc4)cc3)c2)c1`, for which the values for the inhibition in assay [1], in assay [2] and in assay [3] were 1.12%, 1.69% and 1.51%, respectively.

Turning to `CC(C)c1ccc(NC(=O)N[C@H]2CCN(CCCCCNC(=O)/C=C/c3ccc(Cl)c(Cl)c3)C2)cc1`, the figures for the inhibition in assay [1], in assay [2] and in assay [3] were 2.04%, -3.46% and 2.9%, respectively.

For the molecule `COc1cc(Cc2cnc(N)nc2N)cc(OCc2cccc(C(=O)O)c2)c1OC`, the inhibition was -0.05% in assay [1], -2% in assay [2] and 1.03% in assay [3].

For the molecule `O=C(Nc1ccc(-c2ccccc2)cc1)Nc1cccc(Cn2cnc(N3CCCNCC3)cc2=O)c1`, the values for the inhibition in assay [1], in assay [2] and in assay [3] were 5.12%, 4.17% and 4.86%, respectively.

Consider `O=C(/C=C/c1ccc(Cl)c(Cl)c1)NCCCCCN1CCCC(CNS(=O)(=O)c2cccc(C(F)(F)F)c2)C1` (configuration not stated), for which the inhibition in assay [1] is -0.87%; in assay [2], -0.18%; in assay [3] it was -1.57%.

As for `COCCNCc1cccc(C#Cc2cc3ncnc(Nc4ccc(OCc5cccc(F)c5)c(Cl)c4)c3s2)n1`, the inhibition is 5.28% in assay [1], 5.8% in assay [2] and 3.62% in assay [3].

Take `COc1ccc(Cl)cc1NC(=O)C(C)Nc1ccc(-c2ccccc2)cc1` (configuration not stated): the inhibition was determined as 2.84% in assay [1], 2.75% in assay [2] and 5.12% in assay [3].

As to `Cc1cc(C)cc(CC(=O)N2CCC(n3c(C)nc4ccc(C)cc43)CC2)c1`, the inhibition in assay [1] was found to be 2.35%; in assay [2], 1.45%; in assay [3], 1.51%.

As to `CC(C)(CC1CCCCC1)NC(=O)[C@H](CC1CCCCC1)Nc1ccc(C#N)c2ccccc12`, the results for the inhibition in assay [1], in assay [2] and in assay [3] were 1.82%, 1.4% and -1.9%, respectively.

Regarding `O=C(NCc1cccc(Br)c1)c1ccc(CNC2CCN(Cc3ccccc3)CC2)cc1`, the inhibition in assay [1] came to 5.34%; in assay [2], 1.61%; in assay [3], 5.37%.

For the molecule `O=C(Cn1c(CCc2cccc(F)c2F)nc(=O)c2ccccc21)N(Cc1ccc(-c2ccc(C(F)(F)F)cc2)cc1)C1CCN(C2=NCCS2)CC1`, the inhibition in assay [1] was 3.56%; in assay [2] it was 4.28%; in assay [3], 4.67%.

On to `CCOc1cc(CC)ccc1C1CCN(CCN2CCC(NC(=O)c3ccc(-c4ccc(C(C)=O)cc4)cc3)CC2)CC1`, for which the figures for the inhibition in assay [1], in assay [2] and in assay [3] were 1.17%, 1.9% and 1.24%, respectively.

Turning to `COc1cc(NC(=O)N2CCOC(CCN3CCC(c4ccccc4)CC3)(c3ccc(Cl)c(Cl)c3)C2)cc(OC)c1` (configuration not stated), the inhibition in assay [1] was 0.76%; in assay [2], 1.73%; in assay [3], -1.37%.

Regarding `N#Cc1ccc(NC(=O)c2ccc(C(=O)NCCCCN3CCC(c4ccc5c(c4OCCOC4CCCCO4)CCCC5)CC3)cc2)cc1` (configuration not stated), the inhibition in assay [1] was found to be 0.68%; in assay [2], 2.54%; in assay [3], 0.27%.

As for `C[C@@H](NC(=O)NC(CCN1CCC2(CC1)CN(S(C)(=O)=O)c1ccccc12)c1ccc(Cl)c(Cl)c1)c1ccccc1` (some centres not stated), the inhibition in assay [1] was 0.39%; in assay [2], 4.43%; in assay [3], -3.56%.

On to `CC(C)[C@@H](NC(=O)NC1CCC(CCN2C3CCC2CC(OC(=O)C(CO)c2ccccc2)C3)CC1)C(O)(c1ccccc1)c1ccccc1` (some centres not stated), for which the inhibition was 8.23% in assay [1], 8.36% in assay [2] and 4.86% in assay [3].

As for `CCN(CC)Cc1cc(Nc2ccnc3cc(Cl)ccc23)ccc1O`, the inhibition in assay [1] was -1.88%; in assay [2], 2.29%; in assay [3] it was 4.65%.

On to `COc1ccc(CNC2Cc3ccccc3C2)cc1-c1ccc(OC)c(S(=O)(=O)NCCN2CCCC2)c1`, for which the inhibition in assay [1] was 1.59%; in assay [2] it was 1.67%; in assay [3], -1.29%.

As for `O=C(NC1CCN(Cc2ccccc2)CC1)c1cc(C(=O)NC2CCN(Cc3ccccc3)CC2)cc(C(=O)NC2CCN(Cc3ccccc3)CC2)c1`, the inhibition worked out at 5.09% in assay [1], 4.78% in assay [2] and 4.94% in assay [3].

Consider `COCCn1c(-c2cccc(Cl)c2)nn(-c2ccc([N+](=O)[O-])cc2Cl)c1=S`, for which the figures for the inhibition in assay [1], in assay [2] and in assay [3] were 4.03%, 6.65% and 7.62%, respectively.

In the case of `CCc1c[nH]c2c(N3CCCC3=O)cc(C(=O)N[C@@H](Cc3ccccc3)[C@H](O)CNC(C)(C)c3cccc(C(F)(F)F)c3)cc12`, the inhibition was -1.29% in assay [1], -2.43% in assay [2] and -0.27% in assay [3].

In the case of `Clc1ccc(-c2ccc(C=NNc3nc(=Nc4ccccc4)[nH]c(=Nc4ccccc4)[nH]3)o2)cc1Cl`, the inhibition in assay [1] was -3.26%; in assay [2], -1.12%; in assay [3], 7.88%.

In the case of `O=c1cc(NCCCNCc2cccc(SC(F)(F)F)c2)[nH]c2ccccc12`, the inhibition in assay [1] came out at 3.33%; in assay [2], 3.61%; in assay [3], 3.15%.

Turning to `COc1cccc(NC(=O)Cn2c(C)c(C#N)c3ccccc32)c1`, the inhibition in assay [1] came out at 3.53%; in assay [2], 5%; in assay [3], 3.36%.

Consider `CCc1cn2c3c(cc(C(=O)N[C@@H](Cc4ccccc4)[C@H](O)CNC4CCOCC4)cc13)N(CC(F)(F)F)S(=O)(=O)CC2`, for which the inhibition in assay [1] was 2.22%; in assay [2], 2.72%; in assay [3] it was 0.88%.

On to `COc1ccc(CNCc2ccc(-c3ccc(-c4nc5cc(C(F)(F)F)ccc5[nH]4)s3)cc2)cc1`, for which the inhibition in assay [1] was 3.27%; in assay [2], 1.92%; in assay [3] it was 2.4%.

For the molecule `CC(C)(C)c1cc(C(=O)N2CCN(c3nccnc3C#N)CC2)n(Cc2ccccc2)n1`, the inhibition is 1.68% in assay [1], 1.96% in assay [2] and 1.02% in assay [3].

For `CC(C)(C)c1cc(Cl)cc(C(=O)Nc2cc([N+](=O)[O-])ccc2Cl)c1O`, the results for the inhibition in assay [1], in assay [2] and in assay [3] were 5.8%, 4.84% and 4.28%, respectively.

In the case of `N=C(Cc1ccc(Cl)cc1)NCCN1CCCCCC1`, the inhibition in assay [1] worked out at 5.13%; in assay [2], 7.11%; in assay [3] it was 6.19%.

As for `CCN(CC)CCOC(=O)c1ccc(NC(=O)c2cc(-c3ccc(C)cc3)nc3ccccc23)cc1`, the inhibition was 1.71% in assay [1], 0.95% in assay [2] and 1.21% in assay [3].

With `COc1cccc(-c2nc(Nc3ccncc3)c3ncn(C)c3n2)c1`, the inhibition in assay [1] came out at 3.21%; in assay [2] it was 3.6%; in assay [3], 2.65%.

On to `CCN(CC)CCn1c(=N)n(CC(=O)c2ccc(-c3ccccc3)cc2)c2ccccc21`, for which the inhibition in assay [1] is 0.58%; in assay [2], 1.91%; in assay [3], 2.35%.

For `O=C(Nc1ccc(-c2csc(-c3nc4ccccc4[nH]3)c2)cc1)Nc1ccsc1`, the inhibition in assay [1] is 1.71%; in assay [2], 0.76%; in assay [3] it was 0.44%.

For `CC(=O)N/N=C/[C@H](CCc1ccccc1)NC(=O)[C@H](CC(C)C)NC(=O)c1ccc(F)cc1`, the inhibition amounted to 6.34% in assay [1], 4.34% in assay [2] and 4.68% in assay [3].

For the molecule `CCCNC(=O)C1CCN(C(c2ccc(Cl)cc2)c2ccc(Cl)cc2)CC1`, the inhibition in assay [1] was -0.62%; in assay [2] it was 2.95%; in assay [3], 0.49%.

Regarding `CC(C)CCNC(=N)Nc1ccc(OCCCOc2ccc(NC(=N)NCCC(C)C)cc2)cc1`, the values for the inhibition in assay [1], in assay [2] and in assay [3] were 0.62%, -1.4% and -0.91%, respectively.

`Cc1cccc(CC2CC(=O)N(c3ccc([N+](=O)[O-])cc3)C2=O)c1` (configuration not stated): the inhibition in assay [1] is 7.63%; in assay [2], 7.62%; in assay [3] it was 7.64%.

`COc1ccc(CCNc2ccnc3cc(Cl)ccc23)cc1OC`: the inhibition in assay [1] is 2.61%; in assay [2], 2.36%; in assay [3] it was 0.21%.

In the case of `COc1ccc(NC(=O)[C@H](CC(C)C)Nc2ccnc(Nc3ccccc3)n2)cc1`, the inhibition in assay [1] is 0.79%; in assay [2], 2.71%; in assay [3], -0.96%.

As for `Cc1cccc2nc(-c3cccc(-c4cccc(NC(=O)NC5CC5c5ccccc5)c4)c3)[nH]c12` (configuration not stated), the results for the inhibition in assay [1], in assay [2] and in assay [3] were 1.8%, 2.2% and 5.21%, respectively.

(Values after ChEMBL document CHEMBL3433997, “St. Jude Leishmania screening dataset” (2016).)
